Sampled rows, rich in hits. Any-hit rate of the full collection: about 3.3%.
TLR9-MyD88 block: inhibitors of TLR9-MyD88 association in cells, primary screen, cell-based, CHO, BLA complementation, fluorescence | inhibition, % at 4.98 µM | actives 0.21% (n = 340,000) | AID 504734, 2011 | CCF4 FRET ratio;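 active means inhibition above the mean over all tested compounds plus 3 SD, cut at about 21% in these data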;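 further: 0% = DMSO only wells and 100% = clavulanate BLA inhibitor control wells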
PRMT1 inh: PRMT1 methyltransferase inhibitors, primary screen, biochemical, fluorescence polarization; Protein arginine N-methyltransferase 1 (Homo sapiens), Q99873; recombinant PRMT1, activity-based probe fluorescence polarization; inhibition, % at 2.79 µM; actives 1.3% (n = 370,000); AID 652257, 2013;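 active means inhibition above about 21% made by adding two undisclosed values, limit read from the data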
TLR4-MyD88 BLA: inhibitors of TLR4-MyD88 association in cells, primary screen, cell-based, HeLa CL3-4, BLA complementation, FRET ratio. HeLa CL3-4 TLR4/MyD88 BLA complementation. inhibition, % at 8.4 µM. AID 861, 2007. actives 0.18% (n = 200,000); in the data active means inhibition above about 25%;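 further: 0% = vehicle and 100% = reference inhibitor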
NOD2-RIPK2 inh: NOD2-RIPK2 binding disruptors in cells, primary screen, fluorescence, CHO cells, BLA complementation. Receptor-interacting serine/threonine-protein kinase 2 (Homo sapiens), O43353. CCF4 ratio. inhibition, % at 4.98 µM. actives 0.38% (n = 360,000); in the data active means inhibition above about 21%;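 further: 0% = vehicle only and 100% = reference blocker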
rCAG RNA binder: binders of r(CAG) RNA repeats, primary screen, biochemical, fluorescence; r(CAG) RNA repeat, TO-PRO-1 dye displacement fluorescence; inhibition, % at 3 µM; actives 1.3% (n = 370,000); AID 651821, 2012;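 active means inhibition above the plate cutoff, the mean of all test compounds on that plate plus 3 SD, cut at about 35% in these data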;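 further: 0% = DMSO alone and 100% = 100 µM mitoxantrone as full dye displacement; higher means more dye released from RNA so lower well fluorescence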
ABHD5-PLIN5 inh: ABHD5-PLIN5 interaction inhibitors, primary screen, cell lysate, split luciferase complementation, luminescence. Perilipin-5 (Homo sapiens) + 1-acylglycerol-3-phosphate O-acyltransferase ABHD5 (Homo …. Split G. princeps luciferase complementation, 4 h. inhibition, % at 4 µM. actives 0.78% (n = 360,000);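 active means inhibition above the mean inhibition across every tested compound plus 3 SD, cut at about 22% in these data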;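 further: 0% = DMSO only wells and the 100% control is not disclosed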
rCAG binder conf: small molecules binding CAG repeat RNA – biochemical, fluorescence, confirmation; r(CAG) RNA repeat, TO-PRO-1 dye displacement fluorescence; shares compounds with rCAG RNA binder; inhibition, % at 3 µM; actives 70% (n = 4,300);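 active means inhibition above a per-plate cutoff, the mean inhibition of sample wells plus 3 SD, cut at about 35% in these data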;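 further: loss of TO-PRO-1 fluorescence as compound displaces dye from 1x1 AA loop RNA; 0% = DMSO only wells and 100% = 100 µM mitoxantrone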
DNA CAG counter: displacement of TO-PRO-1 from CAG DNA duplex, counter-screen for rCAG RNA repeat binder project, biochemical, fluorescence, TO-PRO-1 dye, d(CAG) DNA oligo; inhibition, % at 3 µM; AID 652068, 2013; d(CAG) DNA oligo TO-PRO-1 dye displacement; actives 94% (n = 4,300); shares compounds with rCAG RNA binder;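 active means inhibition above its plate's cutoff, the mean test-well inhibition plus 3 SD, cut at about 4.8% in these data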;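 further: 0% = DNA dye mix with DMSO and 100% = 100 µM mitoxantrone; hits displace the dye from DNA and so lower well fluorescence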
* = called active by the depositor; . = not tested or not shown.

SMILES	TLR9-MyD88 block	PRMT1 inh	TLR4-MyD88 BLA	NOD2-RIPK2 inh	rCAG RNA binder	ABHD5-PLIN5 inh	rCAG binder conf	DNA CAG counter
COc1ccc(C=Nn2c(-c3ccc(F)cc3)n[nH]c2=S)cc1OCc1ccccc1	.	-1	.	.	35*	.	39*	12*
Cc1ccc(S(=O)(=O)Nc2nc(C)c(C(=O)NNS(=O)(=O)c3cc(C)ccc3C)s2)cc1	7	2	.	-9	54*	-4	59*	22*
COC(=O)c1ccc(COc2ccccc2/C=C/C(=O)c2ccc(OCC(=O)O)cc2)cc1	1	10	.	-6	56*	6	64*	24*
Cn1c(SCC(=O)NC2CC2)nnc1-c1cccs1	3	-1	.	-3	0	8	.	.
CCOC(=O)C1=CC[C@@H](c2ccccc2)N(S(=O)(=O)c2ccc(C)cc2)[C@H]1c1ccccc1C	.	2	.	-4	5	-3	.	.
Cc1cc(/C=C2\SC(=S)NC2=O)c(C)[nH]1	-4	11	-12	-18	35*	3	21	6.9*
COc1ccc2[nH]c(O)c(N=NC(=O)c3ccc(NS(=O)(=O)c4cccs4)cc3)c2c1	-4	6	.	-3	36*	-4	57*	25*
Cc1cc(C)c2oc(C(=O)Nc3ccc(S(=O)(=O)Nc4nccs4)cc3)cc(=O)c2c1	7	-2	.	1	68*	-2	64*	29*
CCCN(C(=O)CSCc1ccc(C)cc1)c1c(N)n(Cc2ccccc2)c(=O)[nH]c1=O	5	10	.	0	4	-5	.	.
Cc1noc(NS(=O)(=O)c2ccc(NC(=O)CSc3nc4c(cc3C#N)CCCCC4)cc2)c1C	-2	2	-11	-3	42*	9	34	8.2*
Cc1oc2c(c(C)cc3oc(=O)c(CC(=O)N[C@@H](CC(C)C)C(=O)O)c(C)c32)c1C	4	-2	.	-18	43*	-3	33	6.3*
CCc1cc(C(=O)O)c(NC(=O)C(c2ccccc2)c2ccccc2)s1	-1	-2	0	5	41*	-14	36*	8.4*
COC(=O)c1nnn(CC(=O)NC(=O)Nc2ccccc2)c1C(=O)OC	-4	3	-7	-4	-1	0	.	.
N#Cc1c(-c2ccccc2)nc(SCC(=O)Nc2ccccc2)[nH]c1=O	9	2	1	0	29	2	.	.
S=c1[nH]nc(-c2ccco2)n1/N=C/c1cccc(Cl)c1	0	15	.	-4	10	4	.	.
CCCCN(C)S(=O)(=O)c1ccc(C(=O)Nc2nnc(-c3ccco3)o2)cc1	5	-5	-5	11	37*	-6	27	8.2*
O=C(O)c1cc(NC(=O)c2ccc([N+](=O)[O-])cc2)cc(NC(=O)c2ccc([N+](=O)[O-])cc2)c1	2	-3	.	2	50*	2	34	7.2*
Cc1cc(NS(=O)(=O)c2ccc(NC(=O)C(C)Oc3ccccc3Cl)cc2)no1 (stereo not given)	-6	0	.	4	36*	-13	19	3
COc1cc(-c2cc(=O)c3ccc(O)cc3o2)cc(OC)c1OC	.	14	.	-3	-2	-3	.	.
COc1ccc(OC)c(NC(=O)CSc2nnc(CNc3ccc(F)cc3)o2)c1	-6	1	-1	-3	2	5	.	.
Cc1[nH]c2ccccc2c1/C=N/NC(=O)c1cccc(S(=O)(=O)Nc2cccc(C(F)(F)F)c2)c1	-3	-1	4	-12	65*	-3	68*	27*
O=C(N/C(=C/c1ccc(Cl)cc1)c1nc2ccccc2[nH]1)c1ccco1	-11	-2	0	-9	1	-1	.	.
CCC(=O)NC1=C(NC(C)c2ccccc2)C(=O)c2ccccc2C1=O (stereo not given)	-3	-1	2	-7	-4	-9	.	.
CCCN(CC(=O)Nc1cc(Cl)ccc1Cl)C(=O)CN1C(=O)C2CCCCC2C1=O (stereo not given)	-5	-9	.	-2	-5	-4	.	.
Cc1[nH]n(-c2ccccc2)c(=O)c1C=Nc1ccc(S(=O)(=O)Nc2nccs2)cc1	-2	4	-1	-12	43*	-12	41*	13*
SMILES	TLR9-MyD88 block	PRMT1 inh	TLR4-MyD88 BLA	NOD2-RIPK2 inh	rCAG RNA binder	ABHD5-PLIN5 inh	rCAG binder conf	DNA CAG counter
CCCS(=O)(=O)NC(=O)C1(C)CCCN(C(=O)c2cc(C)n(C(C)(C)C)n2)C1 (stereo not given)	.	-2	.	-1	3	5	.	.
COc1ccc(-c2csc(C(O)c3ccc(F)c(OC)c3)n2)cc1 (stereo not given)	.	-3	.	-14	0	6	.	.
COC(=O)NC1CCC(NC(=O)OC)CC1 (stereo not given)	5	0	4	0	1	4	.	.
O=S(=O)(Nc1ccccc1)C1CCCCC1	-4	1	.	1	1	0	.	.
Cc1ccccc1Oc1cccc(C(=O)/C(C#N)=C/N(C)C)c1	-3	1	-7	-8	16	3	.	.
Cc1cc(OCC(=O)N[C@@H](CSCc2ccccc2)C(=O)O)c2c(C)c(C)c(=O)oc2c1	-8	-2	.	4	49*	3	54*	13*
O=C(O)c1cc(-c2ccc3ccccc3c2)nc2ccc(F)cc12	-18	-3	.	0	37*	-21	19	4
COc1ccc(NC(=O)Nc2nc3ccccc3s2)cc1	-3	0	.	-16	48*	-6	15	18*
O=C(c1cc(Cl)nc2ccccc12)N(Cc1nnc(-c2ccccc2Cl)o1)C1CC1	5	2	.	-1	-4	-2	.	.
Cc1ccc(C)c(OCCC(=O)Nc2cccc(S(=O)(=O)N3CCCCC3)c2)c1	3	-3	.	5	1	-7	.	.

Screening results as filed in PubChem BioAssay.
